Screens (PubChem)
Only some compounds are listed: those with a hit (about 3.6% of all), similar ones and a draw of the others.
mHTT-CaM PPI inh – mutant huntingtin-calmodulin interaction inhibitors – biochemical, AlphaScreen, primary screen | AlphaScreen His-mHTT/GST-CaM binding, luminescence | inhibition, % at 15 µM | actives 3.6% (n = 190,000) | P42858
Target sequence (P42858 whole entry, looked up, change not shown): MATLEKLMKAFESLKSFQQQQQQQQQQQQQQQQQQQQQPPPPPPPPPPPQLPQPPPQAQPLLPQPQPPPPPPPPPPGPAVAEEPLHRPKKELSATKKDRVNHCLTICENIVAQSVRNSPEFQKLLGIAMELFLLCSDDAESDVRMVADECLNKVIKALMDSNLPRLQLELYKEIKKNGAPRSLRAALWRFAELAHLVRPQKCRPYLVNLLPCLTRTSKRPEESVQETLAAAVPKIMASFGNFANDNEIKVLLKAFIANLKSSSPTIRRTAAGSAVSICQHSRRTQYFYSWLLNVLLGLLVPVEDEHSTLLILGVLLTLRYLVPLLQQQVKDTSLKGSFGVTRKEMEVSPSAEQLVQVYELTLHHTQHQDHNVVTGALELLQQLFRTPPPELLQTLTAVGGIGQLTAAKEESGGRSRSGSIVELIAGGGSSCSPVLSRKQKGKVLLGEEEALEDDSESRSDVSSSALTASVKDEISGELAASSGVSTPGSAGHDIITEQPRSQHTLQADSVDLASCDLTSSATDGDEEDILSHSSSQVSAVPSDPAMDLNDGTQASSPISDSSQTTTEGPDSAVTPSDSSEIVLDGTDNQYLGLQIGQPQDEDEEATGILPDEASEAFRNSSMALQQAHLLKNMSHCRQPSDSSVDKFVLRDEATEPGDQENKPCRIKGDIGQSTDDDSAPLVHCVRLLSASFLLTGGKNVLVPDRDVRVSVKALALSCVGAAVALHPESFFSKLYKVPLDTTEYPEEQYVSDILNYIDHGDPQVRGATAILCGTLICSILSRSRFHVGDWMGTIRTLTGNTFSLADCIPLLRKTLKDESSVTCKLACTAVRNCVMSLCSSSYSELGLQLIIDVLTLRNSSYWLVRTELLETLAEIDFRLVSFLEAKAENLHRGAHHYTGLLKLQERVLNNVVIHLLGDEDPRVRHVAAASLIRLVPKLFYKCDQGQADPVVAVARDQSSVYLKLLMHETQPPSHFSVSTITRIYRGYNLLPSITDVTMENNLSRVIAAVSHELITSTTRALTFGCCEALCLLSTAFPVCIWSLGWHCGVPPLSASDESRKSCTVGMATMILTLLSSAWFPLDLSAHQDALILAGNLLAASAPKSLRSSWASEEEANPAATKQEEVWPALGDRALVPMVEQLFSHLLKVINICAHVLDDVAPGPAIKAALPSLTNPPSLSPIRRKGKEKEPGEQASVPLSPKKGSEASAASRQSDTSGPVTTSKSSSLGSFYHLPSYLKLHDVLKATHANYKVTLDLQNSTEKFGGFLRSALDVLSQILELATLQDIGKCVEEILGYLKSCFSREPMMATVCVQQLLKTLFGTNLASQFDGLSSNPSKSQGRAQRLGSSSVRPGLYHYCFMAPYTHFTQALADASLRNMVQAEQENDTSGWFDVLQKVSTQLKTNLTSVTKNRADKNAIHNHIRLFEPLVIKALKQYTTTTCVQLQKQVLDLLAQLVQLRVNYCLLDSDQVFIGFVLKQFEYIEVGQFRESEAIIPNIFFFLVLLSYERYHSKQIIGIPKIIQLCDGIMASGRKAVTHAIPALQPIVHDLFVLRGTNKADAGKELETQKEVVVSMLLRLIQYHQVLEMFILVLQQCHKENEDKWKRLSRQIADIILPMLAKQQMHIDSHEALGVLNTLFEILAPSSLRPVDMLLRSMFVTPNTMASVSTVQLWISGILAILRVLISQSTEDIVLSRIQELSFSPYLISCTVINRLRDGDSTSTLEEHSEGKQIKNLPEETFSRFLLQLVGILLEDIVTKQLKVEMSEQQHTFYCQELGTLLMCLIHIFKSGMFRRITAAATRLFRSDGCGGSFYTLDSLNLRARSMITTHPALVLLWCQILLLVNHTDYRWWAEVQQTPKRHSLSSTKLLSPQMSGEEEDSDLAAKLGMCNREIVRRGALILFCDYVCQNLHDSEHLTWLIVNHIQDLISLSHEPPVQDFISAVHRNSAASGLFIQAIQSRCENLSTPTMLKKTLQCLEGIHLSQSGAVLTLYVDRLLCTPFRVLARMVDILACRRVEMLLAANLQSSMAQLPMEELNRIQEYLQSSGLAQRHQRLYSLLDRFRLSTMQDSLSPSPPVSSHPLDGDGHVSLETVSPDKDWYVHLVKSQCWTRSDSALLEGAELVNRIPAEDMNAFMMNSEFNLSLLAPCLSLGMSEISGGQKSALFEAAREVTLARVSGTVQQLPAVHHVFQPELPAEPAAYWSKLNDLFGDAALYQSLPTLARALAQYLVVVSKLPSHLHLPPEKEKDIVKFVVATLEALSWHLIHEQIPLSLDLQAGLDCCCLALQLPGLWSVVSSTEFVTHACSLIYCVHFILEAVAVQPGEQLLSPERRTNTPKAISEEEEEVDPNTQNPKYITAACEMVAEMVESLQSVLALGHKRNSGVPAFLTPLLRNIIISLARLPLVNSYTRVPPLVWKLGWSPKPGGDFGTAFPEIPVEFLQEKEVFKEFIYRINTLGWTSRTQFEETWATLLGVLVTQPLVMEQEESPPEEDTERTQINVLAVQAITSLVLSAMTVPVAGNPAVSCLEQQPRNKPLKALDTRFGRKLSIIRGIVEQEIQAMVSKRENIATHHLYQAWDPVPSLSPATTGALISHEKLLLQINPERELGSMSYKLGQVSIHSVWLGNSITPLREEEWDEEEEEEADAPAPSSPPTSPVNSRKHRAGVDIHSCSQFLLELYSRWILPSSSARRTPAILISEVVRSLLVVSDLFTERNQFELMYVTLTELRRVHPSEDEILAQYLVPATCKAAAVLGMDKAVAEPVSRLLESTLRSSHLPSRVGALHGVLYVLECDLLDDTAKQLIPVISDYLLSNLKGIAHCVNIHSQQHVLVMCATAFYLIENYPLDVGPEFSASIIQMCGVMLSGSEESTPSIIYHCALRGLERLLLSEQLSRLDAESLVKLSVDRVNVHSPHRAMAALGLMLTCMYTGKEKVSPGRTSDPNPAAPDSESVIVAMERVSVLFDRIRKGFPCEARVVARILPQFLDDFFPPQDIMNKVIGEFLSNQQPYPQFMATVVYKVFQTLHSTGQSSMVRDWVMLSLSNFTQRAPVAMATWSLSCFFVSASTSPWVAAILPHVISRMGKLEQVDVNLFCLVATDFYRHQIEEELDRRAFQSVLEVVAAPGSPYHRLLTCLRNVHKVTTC
Pf apPOL inh – Pf-apPOL inhibitors, biochemical, fluorescence; Plasmodium falciparum apicoplast DNA polymerase (apPOL); Recombinant Pf-apPOL, molecular beacon fluorescence, 1.5 h; inhibition, % at 10 µM; actives 0.25% (n = 210,000)
Hits are given with their value; i = inactive; nt = no result given; ! = not active in a repeat. Rule as the data show it: active = inhibition above about 50%; inactive = the rest.

SMILES | mHTT-CaM PPI inh | Pf apPOL inh
O=C(CSc1cccc2cccnc12)Nc1nc2ccccc2s1 | i | i
O=C(NC(NCc1ccccc1)C(Cl)(Cl)Cl)c1cccc([N+](=O)[O-])c1 (stereo not drawn) | i | i
COc1cccc(C2C=C(c3cccc(Br)c3)Nc3ncnn32)c1 (stereo not drawn) | 59 | i
CCNc1nccc(N2CCC(CC(=O)N3CCN(c4cccc(Cl)c4)CC3)CC2)n1 | 50.7 | i
Oc1ccccc1N=Cc1ccc(Br)cc1 | i | i
Cc1nnc(-c2ccccc2)n1-c1ccc([N+](=O)[O-])cc1 | i | i
CC1=C(C(=O)NCCCN2CCN(Cc3ccccc3)CC2)C2(CCCCC2)OC1=O | i | i
Cc1ccc(O)c(N=Cc2cc3c(cc2[N+](=O)[O-])OCO3)c1 | 99 | i
COc1ccc(NCc2ccc(C)s2)cc1OC | 71 | i
COCCn1c(C2CCN(S(=O)(=O)c3ccc(C)cc3C)C2)nc2cccnc21 (stereo not drawn) | i | i
COc1ccc(C2CC(c3ccc(Br)cc3)Nc3ncnn32)c(OC)c1OC (stereo not drawn) | 57 | i
O=C(Cn1c(-c2ccccc2Cl)nc2ccccc2c1=O)Nc1ccc(F)c(Cl)c1 | 100.0 | i
Cc1sc(C(=O)N2CCCC2)c2ncnc(NCc3ccc(F)c(Cl)c3)c12 | 100 | i
COc1ccc(OC)c(/C=C2/N=C(c3ccccc3OC)OC2=O)c1 | i | i
Cc1ccc(C)c(N2CCN(C(=O)CCC(=O)N3CCCn4nc(C)cc43)CC2)c1 | i | i
O=S(=O)(Nc1ccc(F)cc1)c1ccccc1 | i | i
CC(=O)Nc1cccc(N=Cc2cc(Cc3ccccc3)ccc2O)c1 | 95 | i
COc1cc(/C=C/[N+](=O)[O-])cc(Cl)c1OCc1cccc(C(=O)O)c1 | 57 | i
O=C(Nc1cc2c(cc1C(=O)c1ccccc1)OCCO2)c1ccc([N+](=O)[O-])cc1 | i | i
CCOc1ccc(C(=O)Nc2c3c(nn2-c2ccc(OC)cc2)CS(=O)(=O)C3)cc1 | i | i
Cc1ccc2nc(-c3ccc(N=Cc4ccc5c(c4)OCO5)cc3O)oc2c1 | 60.0 | i
Cc1ccc2nc(NC(=O)c3cnccn3)sc2c1 | i | i
COc1ccc(OCCCC(=O)Nc2ccc([N+](=O)[O-])cc2C)cc1 | i | i
O=C(Nc1ccccc1Br)N1CCn2cccc2C1Cc1ccccc1 (stereo not drawn) | 51.7 | i
O=C(/C=C/c1ccccc1)Nc1c2cnn(-c3ccccc3)c2nc(=O)n1-c1ccccc1 | i | i
SMILES | mHTT-CaM PPI inh | Pf apPOL inh
COc1cc(Cl)ccc1-c1nc(-c2cccc(-c3ccnn3C)c2)no1 | i | i
COc1ccc(O)c(C(=O)CC(=O)c2ccccc2C)c1 | 62 | i
Nc1ccccc1S(=O)(=O)Nc1cccc2cccnc12 | 100 | i
Cn1nccc1C(=O)N1CCCC(C)(C(=O)NCc2cccc(F)c2)C1 (stereo not drawn) | i | i
COCOCCn1cc(CN2CCS(=O)(=O)N(Cc3ccc(-c4ccc(Cl)c(Cl)c4)cc3)C(C(C)C)C2=O)nn1 (stereo not drawn) | 99.9 | i
COc1ccc(OC)c(/C=C2\C(=O)Nc3ccc(Br)cc32)c1 | 54 | i
COc1ccccc1/C=C1/SC(=Nc2ccccc2Cl)NC1=O | i | i
O=C(O)c1cc(-c2ccccc2)nc2ccccc12 | i | i
O=C1CC(NCCCN2CCOCC2)C(=O)N1c1ccc(Br)cc1 (stereo not drawn) | 53.6 | i
CC(C)C1(C)N=C(c2ccc3c(c2)OCO3)CC(c2ccccc2O)N1 (stereo not drawn) | 64 | i
COC(=O)c1ccc(C(=O)Nc2nnc(-c3cc(Cl)ccc3Cl)o2)cc1 | i | i
COc1ccc(-n2nc3c(c2NC(=O)c2ccccc2[N+](=O)[O-])CSC3)cc1 | i | i
O=[N+]([O-])c1ccccc1S(=O)(=O)N1CCN(Cc2ccncc2)CC1 | i | i
Cc1ccc(-c2cncc(C(=O)Nc3ccc4c(c3)OCCO4)c2)cc1 | 54 | i
Cc1cccnc1NC(c1ccc([N+](=O)[O-])cc1)c1ccc2cccnc2c1O (stereo not drawn) | 100 | i
C1=CC2CC1CC21COC(c2ccc(N3CCOCC3)cc2)OC1 (stereo not drawn) | i | nt
Cc1nn(C)cc1C(C)NC(=O)C1CCN(c2cn[nH]c(=O)c2)CC1 (stereo not drawn) | i | i
COc1ccc(C(NC(=O)C(C)C)c2ccc3cccnc3c2O)cc1 (stereo not drawn) | 100 | i
Cc1ccc(CSc2nc3[nH]ncc3c(=O)n2-c2cccc(Cl)c2)cc1 | i | i
CCN(CC)c1ccc(CN2CCSCC2)cc1 | i | i
Cc1ccc(OCc2nnc(SCC(=O)NCc3ccccc3)o2)cc1 | i | i
Cc1cccc(C2=NN(C(=O)CN3CCOCC3)C(c3ccccc3F)C2)c1 (stereo not drawn) | i | i
CCCCC1=NN(C(=O)COc2ccc(Cl)c(C)c2)C(O)(C(F)(F)F)C1 (stereo not drawn) | 100 | i
COc1ccc(/C=C2/SC(=Nc3cc(C)cc(C)c3)NC2=O)cc1OC | i | i
Cc1ccc(NS(=O)(=O)c2ccc(Br)cc2)cc1[N+](=O)[O-] | i | i
SMILES | mHTT-CaM PPI inh | Pf apPOL inh
CCn1c(=O)c(-c2ccc(C(=O)Nc3ccc(F)cc3)cc2)nc2cccnc21 | i | i
COc1cccc(C(=O)Nc2nnc(-c3ccncc3)s2)c1OC | i | i
O=C(Nc1ccc(Br)cc1F)N1CC2CCCN2c2ccccc21 (stereo not drawn) | i | i
COc1ccc(-c2cc3n(n2)CCCN(C(=O)Cc2cccs2)C3)cc1OC | i | i
NC(=O)CSc1ccc(-c2ccccn2)nn1 | 100 | i
CN(C)S(=O)(=O)c1ccc(-c2nnc(NC(=O)c3cccc(C(F)(F)F)c3)o2)cc1 | i | i
COc1ccc(-c2csc(Nc3ccccc3OC)n2)cc1F | i | i
CC(=O)Nc1ccccc1NC(=O)COc1ccccc1 | i | i
O=C(c1ccc(F)cc1)N1CCCC2(CC(c3cccnc3)=CO2)C1 (stereo not drawn) | i | i
COc1ccc(CN2CCc3cc(OC)c(OC)cc3C2)cc1OC | i | i
O=C(c1ccc(F)cc1)N1CCN(C(=O)c2cc3ccccc3[nH]2)CC1 | i | i
COc1ccc(NCc2ccc(OC)c(OC)c2)cc1 | i | i
COc1cc(C2CC(=O)Oc3c(C(CCN4CCCC(C)C4)c4ccc(N(C)C)cc4)c(OC)cc(OC)c32)cc(OC)c1OC (stereo not drawn) | 86 | i
CCc1nc2c(NS(=O)(=O)c3cccc(C(F)(F)F)c3)cccn2n1 | i | i
Cc1ccc(-c2csc(/C(C#N)=C/c3ccc(C)o3)n2)cc1 | i | i
CCCNC(=O)CSc1nc2nc(C)c(Cc3c(F)cccc3Cl)c(C)n2n1 | i | i
O=C(NCCCCCCNC(=O)n1nnc2ccccc21)n1nnc2ccccc21 | i | i
CCn1c2ccccc2c2cc(C3C(C#N)=C(N)Oc4n[nH]c(COC)c43)ccc21 (stereo not drawn) | 65 | i
Cc1ccc(N2COc3ccc(Br)cc3C2)cc1 | 73.0 | i
Cc1ccc(NC(=O)N2CCOc3ccccc32)cc1F | i | i
